Assay results published in PubChem BioAssay.
Records with an inconclusive call do not appear. The source made the active and inactive calls.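 How the source made its calls, unless noted: active means viability at or under a set limit in both replicates, limit being median viability minus 3 SD (cut at about 48% in these data, passing the limit was not always enough); inconclusive means at or under the limit in just one replicate; inactive means at or above the limit in both replicates.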

Tests used:
[1] = reducers of endogenous Her2 protein level, primary screen, SKBR3 breast tumor cells, AlphaScreen, ATP viability (AID 461;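 active means Her2 level under about 52% in both replicate screens, with viability over 70% of control, limit read from the data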;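 on Her2 level: lower value means less Her2 protein in the cells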;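 on viability: percent of carrier control wells set as 100% viability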); conditions: 18-24 h, measured here: SKBR3 viability, ATP luminescence, at 10 µM
[2] = molecular target: Receptor tyrosine-protein kinase erbB-2 (Homo sapiens) (UniProt P04626); experiment: as above; conditions: 18-24 h, at 10 µM, stronger effect = lower value
[3] = SK-BR-3 cell growth inhibitors, pilot screen, 24 h, human (AID 572;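 active means viability at or below 10% of carrier control in both of two separate runs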;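 further: compound exposure lasted between 18 and 24 h rather than exactly 24 h; 100% = carrier-treated control wells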); conditions: SK-BR-3 viability, CellTiter-Glo luminescence, at 10 µM, stronger effect = lower value
[4] = HUVEC growth inhibition – cell-based, human, primary screen (AID 575;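 active means viability at or below 30% in both replicate assays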;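 further: 100% = median of untreated cell wells with 0.1% DMSO on each plate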); conditions: HUVEC proliferation, CellTiter-Glo luminescence, 72 h; at 10 µM; stronger effect = lower value
[5] = growth inhibitors of H69AR lung tumor, primary screen, human, duplicate replicates (AID 580); conditions: H69AR lung tumor cells viability, ATP luminescence, 72 h; at 10 µM; stronger effect = lower value;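 further: 100% = mean luminescence of untreated wells and 0% = no signal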
[6] = reversal of MRP1-mediated doxorubicin resistance, pilot screen, H69AR cells, doxorubicin co-treatment (AID 601;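 active means viability loss from added drug above about 55%, and viability with drug at most 40%, in both replicates, limit read from the data, passing the limit was not always enough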); conditions: CellTiter-Glo, 72 h, at 10 µM; for differential viability (reversal): stronger effect = higher value
[7] = 384-well plate pilot, post-Golgi transport modulator project, inhibition of yeast transport mutant growth (AID 636; in the data active means inhibition above about 31%); conditions: absorbance 615 nm, about 18 h, stronger effect = higher value
[8] = growth suppression of yeast trafficking mutant, preliminary HTS, modulators of trafficking downstream of Golgi apparatus project, 1536-format plate, OD 615 nm (AID 637; in the data active means inhibition above about 30%); conditions: yeast transport mutant growth, absorbance 615 nm, 18 h; stronger effect = higher value
[9] = OD615 S. cerevisiae growth inhibition, permissive medium, pilot counter-assay, permissive growth control for S. cerevisiae lifespan shortening project (AID 705;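 active means growth inhibition above 25% in both replicates, a cutoff set 3 SD above the mean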); conditions: OD615, 24 h, at 10 µM, stronger effect = higher value
[10] = Restrictive medium S. cerevisiae growth inhibition, OD615, pilot screen of yeast lifespan reduction project, restrictive growth control (AID 706;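 active means growth inhibition above a set limit, 3 SD over mean compound inhibition, in both replicates, cut at about 43% in these data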;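 further: modified DeaD lifespan yeast strain shifted to restrictive glucose medium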); conditions: OD615, 48 h, at 10 µM, stronger effect = higher value
[11] = viability gain of MRP-1-high H69AR cells under doxorubicin, pilot screen, MRP-1 activator project, CellTiter-Glo, duplicate (AID 807;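 active means viability increase at or above a cutoff of the median across tested compounds plus 3 SD, cut at about 8.5% in these data, passing the limit was not always enough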;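 further: compound pretreatment 18-22 h then 72 h combined with doxorubicin; 0% = doxorubicin alone and 100% = vehicle without doxorubicin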); conditions: H69AR viability with doxorubicin, CellTiter-Glo luminescence; at 10 µM; stronger effect = higher value
[12] = growth suppression of beta-catenin knockout HCT116, pilot screen, human colon tumor cells (AID 823;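 active means cell viability at or below a set limit in both duplicate runs, the limit being the all-compound median minus 4 SD, cut at about 23% in these data, passing the limit was not always enough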;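 further: 0% = wells killed by 20 µM Hyamine and 100% = untreated DMSO cell wells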); conditions: CellTiter-Glo, 60 h, at 10 µM, stronger effect = lower value
[13] = growth suppression of PTEN-deleted HCT116, pilot screen, cell-based, HCT116 clonal line, CellTiter-Glo (AID 824;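 active means viability at or below 27.92% in each of two runs, the all-compound median minus 4 SD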;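 further: 0% = 20 µM Hyamine control and 100% = vehicle cell control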); conditions: 60 h, at 10 µM, stronger effect = lower value
[14] = inhibitors of the yeast RAM network, pilot screen, dse1pr::URA3 reporter, 5-FOA selection (AID 869;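 active means inhibition over a set limit, the all-compound mean plus 3 SD, in both replicate runs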;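 further: 0% = DMSO wells with no growth and 100% = 10 µM 1-NA-PP1 with full growth; RAM network block rescues cells from 5-FOA so hits raise OD615 growth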); conditions: S. cerevisiae dse1pr::URA3 5-FOA growth, OD615, 2 d; at 10 µM; stronger effect = higher value; strain carries analog-sensitive mutant Cbk1 kinase
[15] = RAM signaling pathway blockade in yeast – S. cerevisiae, Pdr1DBD-CYC8 efflux-inhibited sensitized strain, primary screen (AID 1298;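 active means RAM network inhibition above 8.4% in each of two replicates, 3 SD over the compound average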;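 further: 0% = DMSO untreated cells without growth and 100% = 10 µM 1-NA-PP1 full growth; higher means more yeast growth rescued from 5-FOA killing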); conditions: S. cerevisiae cbk1-as DSE1-URA3 strain, 5-FOA growth OD615, 2 d; at 50 µM; stronger effect = higher value
[16] = H69AR cells + 2 uM doxorubicin, measured here: viability with 2 uM doxorubicin, stronger effect = lower value
[17] = H69AR cells, compound alone cytotoxicity

Sequence of Receptor tyrosine-protein kinase erbB-2 (Homo sapiens) (P04626 whole entry, looked up): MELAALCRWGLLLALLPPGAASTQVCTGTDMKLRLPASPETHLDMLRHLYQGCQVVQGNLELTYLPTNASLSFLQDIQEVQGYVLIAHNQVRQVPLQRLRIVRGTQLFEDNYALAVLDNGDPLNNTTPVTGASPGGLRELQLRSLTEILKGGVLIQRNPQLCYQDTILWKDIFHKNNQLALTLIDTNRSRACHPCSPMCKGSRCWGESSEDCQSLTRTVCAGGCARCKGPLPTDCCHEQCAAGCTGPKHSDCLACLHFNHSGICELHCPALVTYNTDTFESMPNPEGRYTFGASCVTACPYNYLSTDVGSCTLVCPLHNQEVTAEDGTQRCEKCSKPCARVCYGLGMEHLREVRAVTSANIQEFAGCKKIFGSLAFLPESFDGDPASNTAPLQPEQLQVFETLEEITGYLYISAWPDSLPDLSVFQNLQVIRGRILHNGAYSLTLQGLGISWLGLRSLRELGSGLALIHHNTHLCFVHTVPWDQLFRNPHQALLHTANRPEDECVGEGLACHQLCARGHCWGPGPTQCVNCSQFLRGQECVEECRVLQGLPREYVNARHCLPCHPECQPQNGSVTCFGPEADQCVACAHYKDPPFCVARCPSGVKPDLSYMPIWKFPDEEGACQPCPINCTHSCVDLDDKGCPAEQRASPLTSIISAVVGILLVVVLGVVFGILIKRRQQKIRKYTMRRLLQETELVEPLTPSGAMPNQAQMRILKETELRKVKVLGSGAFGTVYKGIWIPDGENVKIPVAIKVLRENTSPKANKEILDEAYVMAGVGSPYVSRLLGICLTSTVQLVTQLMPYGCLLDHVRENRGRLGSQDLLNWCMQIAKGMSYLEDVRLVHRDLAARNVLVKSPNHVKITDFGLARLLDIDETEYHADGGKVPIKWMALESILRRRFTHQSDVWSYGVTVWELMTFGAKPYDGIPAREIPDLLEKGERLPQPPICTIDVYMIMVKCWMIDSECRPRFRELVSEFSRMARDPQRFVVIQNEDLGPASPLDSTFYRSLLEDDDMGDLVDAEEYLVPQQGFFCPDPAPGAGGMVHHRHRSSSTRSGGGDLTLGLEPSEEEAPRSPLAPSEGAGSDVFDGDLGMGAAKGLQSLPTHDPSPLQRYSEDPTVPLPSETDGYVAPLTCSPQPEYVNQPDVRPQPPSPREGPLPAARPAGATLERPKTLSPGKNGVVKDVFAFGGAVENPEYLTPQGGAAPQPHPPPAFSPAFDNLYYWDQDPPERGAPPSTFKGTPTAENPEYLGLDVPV

CCCC(=O)Nc1nc2ccc(S(N)(=O)=O)cc2s1
inactive: Her2 level [2] 98% | viability [3] 88% | viability [4] 90% | viability [5] 106% | differential viability (reversal) ([6]; H69AR cells + 2 uM doxorubicin) 34.3% | inhibition [7] -3.33% | inhibition [8] 6.33% | growth inhibition [9] -4% | growth inhibition [10] -0.595% | viability increase [11] -1.78% | viability [12] 99.4% | viability [13] 90.5% | inhibition [14] 0.465% | RAM network inhibition [15] -0.2%
71.4%: viability [6, 16]
106%: viability [6, 17]
88%: viability [1]

O=S(=O)(c1ccc(F)cc1)N1CCC(N2CCCC2)CC1
104%: viability [1]
80.9%: viability [6, 16]
inactive: Her2 level [2] 96% | viability [3] 104% | viability [4] 89% | viability [5] 91.2% | differential viability (reversal) ([6]; H69AR cells + 2 uM doxorubicin) 10.3% | inhibition [7] -4.4% | inhibition [8] 3.67% | growth inhibition [9] -0.015% | growth inhibition [10] -5.88% | viability increase [11] -2.89% | viability [12] 96.2% | viability [13] 95.9% | inhibition [14] 1.23% | RAM network inhibition [15] 0.93%
91.2%: viability [6, 17]

CCOCCOc1nc2c(c(=O)n(C)c(=O)n2C)n1Cc1ccc(C)cc1
95.4%: viability [6, 16]
90.8%: viability [6, 17]
inactive: Her2 level [2] 113% | viability [3] 83% | viability [4] 94.5% | viability [5] 90.8% | differential viability (reversal) ([6]; H69AR cells + 2 uM doxorubicin) -4.61% | inhibition [7] 0.27% | inhibition [8] 4.33% | growth inhibition [9] 3.97% | growth inhibition [10] -4.73% | viability increase [11] 0.37% | viability [12] 82.3% | viability [13] 79% | inhibition [14] 2.64% | RAM network inhibition [15] 2.08%
83%: viability [1]

Cc1cc(NS(=O)(=O)c2ccccc2)no1
90.7%: viability [6, 17]
91.7%: viability [6, 16]
114%: viability [1]
inactive: Her2 level [2] 115% | viability [3] 114% | viability [4] 94.5% | viability [5] 90.7% | differential viability (reversal) ([6]; H69AR cells + 2 uM doxorubicin) -1.04% | inhibition [7] -5.33% | inhibition [8] 2.83% | growth inhibition [9] -14.5% | growth inhibition [10] -6.42% | viability increase [11] 0.56% | viability [12] 99.9% | viability [13] 98.5% | inhibition [14] 1.86% | RAM network inhibition [15] 5.41%

COc1ccc(CNc2oc(-c3ccccc3)nc2C#N)cc1
inactive: Her2 level [2] 83.5% | viability [3] 88.5% | viability [4] 69.7% | viability [5] 103% | differential viability (reversal) ([6]; H69AR cells + 2 uM doxorubicin) 0.495% | inhibition [7] 4.27% | inhibition [8] -4.92% | growth inhibition [9] 0.305% | growth inhibition [10] 12.3% | viability increase [11] 2.09% | viability [12] 98.8% | viability [13] 98.6% | inhibition [14] 0.335% | RAM network inhibition [15] 4.07%
102%: viability [6, 16]
88.5%: viability [1]
103%: viability [6, 17]

O=c1oc2ccccc2cc1NCc1ccccc1O
87.4%: viability [6, 16]
inactive: Her2 level [2] 82% | viability [3] 90.5% | viability [4] 79.2% | viability [5] 73.9% | differential viability (reversal) ([6]; H69AR cells + 2 uM doxorubicin) -13.5% | inhibition [7] -2.56% | inhibition [8] -0.5% | growth inhibition [9] -12.5% | growth inhibition [10] -15.2% | viability increase [11] -6.51% | viability [12] 91.2% | viability [13] 91.1% | inhibition [14] 1.91% | RAM network inhibition [15] 1.22%
73.9%: viability [6, 17]
90.5%: viability [1]

CN(C(=O)c1ccco1)c1nnc(C23CC4CC(CC(C4)C2)C3)s1
86%: viability [1]
inactive: Her2 level [2] 87% | viability [3] 86% | viability [4] 60.3% | viability [5] 75.9% | differential viability (reversal) ([6]; H69AR cells + 2 uM doxorubicin) -0.595% | inhibition [7] -3.73% | inhibition [8] -0.83% | growth inhibition [9] -8.84% | growth inhibition [10] -8.94% | viability increase [11] -7.07% | viability [12] 79.5% | viability [13] 66% | inhibition [14] 0.17% | RAM network inhibition [15] 5.35%
75.9%: viability [6, 17]
76.5%: viability [6, 16]

COc1ccc(CC(=O)NCc2nnc(SCC(=O)Nc3nccs3)n2-c2ccccc2)cc1
inactive: Her2 level [2] 98% | viability [3] 99.5% | viability [4] 98.4% | viability [5] 96.6% | differential viability (reversal) ([6]; H69AR cells + 2 uM doxorubicin) 2.73% | inhibition [7] -4.4% | inhibition [8] -3.67% | growth inhibition [9] -3.97% | growth inhibition [10] 7.4% | viability increase [11] -1.27% | viability [12] 102% | viability [13] 96.7% | inhibition [14] 1.48% | RAM network inhibition [15] 6.87%
96.6%: viability [6, 17]
99.5%: viability [1]
93.9%: viability [6, 16]

O=C(NCCC1=CCCCC1)C1CCN(S(=O)(=O)c2cccc3cccnc23)CC1
98.2%: viability [6, 16]
97%: viability [6, 17]
104%: viability [1]
inactive: Her2 level [2] 96% | viability [3] 104% | viability [4] 89% | viability [5] 97% | differential viability (reversal) ([6]; H69AR cells + 2 uM doxorubicin) -1.27% | inhibition [7] -2.27% | inhibition [8] -0.82% | growth inhibition [9] 6.61% | growth inhibition [10] -0.115% | viability increase [11] 4.13% | viability [12] 93.3% | viability [13] 91.6% | inhibition [14] 0.885% | RAM network inhibition [15] 1.51%

CCCCn1c2c(c3ccccc31)CCc1nonc1-2
103%: viability [6, 17]
107%: viability [1]
105%: viability [6, 16]
inactive: Her2 level [2] 108% | viability [3] 107% | viability [4] 89.6% | viability [5] 103% | differential viability (reversal) ([6]; H69AR cells + 2 uM doxorubicin) -2.16% | inhibition [7] -0.77% | inhibition [8] -3.67% | growth inhibition [9] -8.86% | growth inhibition [10] -29.4% | viability increase [11] 1.75% | viability [12] 80.4% | viability [13] 78.4% | inhibition [14] 2.28% | RAM network inhibition [15] 2.83%
